Records with an inconclusive call do not appear. The source made the active and inactive calls. The call rests on the fitted dose curve; in most records, active means well fitted curve in the direction sought with a large enough effect; inconclusive means small, poorly fitted or top-dose-only effect, or effect the other way, or another doubt; inactive means no such curve, though single readings can be large or run the other way.
Experiment: Confirmatory Assay to Find Inhibitors of T. brucei phosphofructokinase: Cytotoxictity in KB-3-1
Settings: KB-3-1 human cells cytotoxicity counter-screen; series mostly up to 46.1 µM; activity change, negative = cytotoxicity: at the top concentration
Description: Various species of the protozoan family Trypanosomatidae are responsible for a range of serious human diseases in tropical and subtropical areas of the world. […] Many of the disorders caused by trypanosomatids are fatal if left untreated, but most currently used drugs are inefficient and toxic.
Oxidative metabolism involving the mitochondrial tricarboxylic acid cycle and oxidative phosphorylation are repressed in these parasites, and recent RNA interference (RNAi) experiments have shown that even partial depletion of certain individual glycolytic enzymes can lead to the death of cultured parasites. One such glycolytic enzyme, phosphofructokinase (PFK), catalyzes the formation of fructose-1,6-bisphosphate (F1,6BP) and ADP from fructose-6-phosphate (F6P) and ATP, and in many metabolic circumstances makes an important contribution to the control of flux through the glycolytic pathway. As a specific glycolytic target, PFK is particularly attractive as it catalyzes the first irreversible step in glycolysis, and structural and kinetic studies have shown very substantial and essential differences from corresponding host enzymes, allowing for the discovery of parasite-selective inhibitors.
Confirmed qHTS active compounds were tested for toxicity against the KB-3-1 human cervical carcinoma cell lines. This line havs historically been used as representative human cells in in vitro Trypanosoma assays, and so provide a relevant surrogate for human cells in testing Tb PFK inhibitor toxicity.
NIH Chemical Genomics Center [NCGC]
NIH Molecular Libraries Probe Centers Network [MLPCN]
Assay Submitter (PI): Malcom Walkinshaw, University of Edinburg
KB-3-1 cells were dispensed into white solid 1536-microwell plates in 5 uL media (high glucose DMEM, 10% FBS) with a Thermo Multidrop. The plates were incubated at 37 degrees Celsius for 2 hours, and subsequently treated with compounds using the Kalypsys pin tool, delivering 23 nL of test compounds to each well. The plates were then incubated for an additional 72 hours at 37 degrees Celsius. Cytotoxicity was assessed by adding 2.5 uL of Cell-Titer Glo (Promega, Madison, WI) via Multidrop, incubating at room temperature for 10 min and reading luminescence on the Perkin Elmer ViewLux using a 1 second exposure and 1x binning. DMSO-treated cells were included as negative control, while media-only wells were used as a positive control equivalent to 100% cell toxicity for the sake of data normalization.

Row | Structure (SMILES) | activity change, negative = cytotoxicity
1 | Cc1cc(NS(=O)(=O)C2CCN(C(=O)Cc3ccc(Cl)c(Cl)c3)CC2)no1 | -7.05% (inactive)
2 | Cc1cc(NS(=O)(=O)c2ccc(NC(=O)Cc3ccc(C)c(C)c3)cc2)no1 | -4.17% (inactive)
3 | Cc1cc(NS(=O)(=O)c2ccc(NC(=O)Cc3ccc(Cl)c(Cl)c3)cc2)n(C)n1 | 4.89% (inactive)
4 | Cc1cc(NS(=O)(=O)c2cccc(NC(=O)Cc3ccc(Cl)c(Cl)c3)c2)no1 | -5.11% (inactive)
5 | Cc1cc(NS(=O)(=O)c2ccc(NC(=O)Cc3ccc(Cl)c(F)c3)cc2)no1 | -4.78% (inactive)
6 | COc1ccc(CC(=O)Nc2ccc(S(=O)(=O)Nc3cc(C)on3)cc2)cc1C | -9.25% (inactive)
7 | Cc1cc(NS(=O)(=O)Cc2ccc(NC(=O)Cc3ccc(Cl)c(Cl)c3)cc2)no1 | -0.6% (inactive)
8 | Cc1cc(NS(=O)(=O)c2ccc(NCCc3ccc(Cl)c(Cl)c3)cc2)no1 | 2.76% (inactive)
9 | Cc1cc(NS(=O)(=O)c2ccc(NC(=O)Cc3ccc4ccccc4c3)cc2)no1 | 9.72% (inactive)
10 | Cc1cc(NS(=O)(=O)c2ccc(NC(=O)Cc3cccc(Cl)c3)cc2)no1 | -2.52% (inactive)
11 | Cc1cc(NS(=O)(=O)c2ccc(NC(=O)C(C)(C)c3ccc(Cl)c(Cl)c3)cc2)no1 | 13.5% (inactive)
12 | Cc1cc(NS(=O)(=O)c2ccc(NS(=O)(=O)Cc3ccc(Cl)c(Cl)c3)cc2)no1 | 7.09% (inactive)
13 | Cc1cc(NS(=O)(=O)CCNC(=O)Cc2ccc(Cl)c(Cl)c2)no1 | 11.2% (inactive)
14 | Cc1cc(NS(=O)(=O)c2ccc(N(C)C(=O)Cc3ccc(Cl)c(Cl)c3)cc2)no1 | -0.538% (inactive)
15 | O=C(Cc1ccc(Cl)c(Cl)c1)Nc1ccc(S(=O)(=O)Nc2ccc(C(=O)O)cc2)cc1 | 8.3% (inactive)
16 | Cc1cc(NS(=O)(=O)c2ccc(NC(=O)Cc3ccc(Cl)cc3)cc2)no1 | -0.216% (inactive)
17 | Cc1cc(N[S+](=O)([O-])c2ccc3cc(NC(=O)Cc4ccc(Cl)c(Cl)c4)ccc3c2)no1 | -2.44% (inactive)
18 | O=C(Cc1ccc(Cl)c(Cl)c1)Nc1ccc(S(=O)(=O)Nc2ccon2)cc1 | -0.619% (inactive)
19 | COc1ccc(CC(=O)Nc2ccc(S(=O)(=O)Nc3cc(C)on3)cc2)cc1OC | -4.67% (inactive)
20 | Cc1cc(NS(=O)(=O)c2ccc(C(=O)NCc3ccc(Cl)c(Cl)c3)cc2)no1 | 21.8% (inactive)
21 | O=C(Cc1ccc(Cl)c(Cl)c1)Nc1ccc(S(=O)(=O)Nc2cccc(C(=O)O)c2)cc1 | 11.4% (inactive)
22 | Cc1cc(NS(=O)(=O)c2ccc(NC(=O)CCc3ccc(Cl)c(Cl)c3)cc2)no1 | -12.1% (inactive)
23 | Cc1cc(NS(=O)(=O)c2ccc(NC(=O)Cc3ccc(C)c(F)c3)cc2)no1 | -3.65% (inactive)
24 | O=C(Cc1ccc(Cl)c(Cl)c1)Nc1ccc(S(=O)(=O)Nc2cncnc2)cc1 | 5.74% (inactive)
25 | O=C(Cc1ccc(Cl)c(Cl)c1)Nc1ccc(S(=O)(=O)O)cc1 | 6.38% (inactive)
26 | Cc1cc(NS(=O)(=O)c2ccc(NC(=O)Cc3ccc(Cl)cc3Cl)cc2)no1 | 5.04% (inactive)
27 | Cc1cc(NS(=O)(=O)c2ccc(NC(=O)c3ccc(Cl)c(Cl)c3)cc2)no1 | -2.15% (inactive)
28 | Cc1cc(NC(=O)c2ccc(NC(=O)Cc3ccc(Cl)c(Cl)c3)cc2)no1 | 0.287% (inactive)

Reference: PubChem BioAssay AID588325 (National Center for Advancing Translational Sciences (NCATS), 2011)
